Drawing on PubChem BioAssay (Tox21), this text covers Potency, outcome and activity change, positive = activation for nine compounds.

Unmarked numbers belong to inactive results. Records with an inconclusive call do not appear. Calls of active or inactive are those of the source. Unless noted, calls come from the whole dose curve; as a rule, active = well fitted curve in the direction sought with a large enough effect in the repeat runs; inconclusive = weak or mixed curves; inactive = no such curve, though single readings can be large; an effect the other way counts as inactive or inconclusive.

The nature of assay [1]: qHTS assay to identify small molecule antagonists of the estrogen related receptor (ERR) signaling pathway from Tox21 library - cell viability counter screen (AID 1224834). Note: nearly all actives have a fitted effect of over 30% in size. The gist of the method: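 Fluorescence from CellTiter-Fluor gives the viability read-out, taken 30 min after reagent addition. Before that, ERR cells seeded 6 h earlier were incubated with compounds for 17.5 h at 37 C.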

Assay [2] has as its target Luciferin 4-monooxygenase (Photinus pyralis) (UniProt P08659). Nature of the assay: qHTS assay to identify small molecule inhibitors of firefly luciferase (AID 1224835). Note: nearly all actives have a fitted effect of over 25% in size. In outline: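 Quantitative HTS format; KM concentrations of both substrates. Purified P. pyralis FLuc activity quantified from luminescence images.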
A general note: In qHTS, concentration-response curves come from the screen itself.

Assay [3] can be described thus: qHTS assay to identify small molecule agonists of the constitutive androstane receptor (CAR) signaling pathway - cell viability counter screen (AID 1224836). Note: nearly all actives have a fitted effect of over 45% in size. The gist of the method:
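HepG2 cells stably carrying hCAR and a CYP2B6-2.2kb reporter; 15-concentration compounds plus PK11195 (final 0.75 uM), 23 hr at 37 C/5% CO2. Viability read by CellTiter-Fluor fluorescence.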

Assay [4] can be described thus: qHTS assay to identify small molecule antagonists of the estrogen related receptor signaling pathway with the pleiotropic PPARgamma coactivator (PGC) from Tox21 10K library - cell viability counter screen (AID 1224840; active = well fitted cell-killing curve with a large enough effect in the repeat runs, not every such curve was filed as active; note: nearly all actives have a fitted effect of over 40% in size). In outline: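 PGC/ERR cells, 2,000/well; 6 h pre-incubation 37 C/5% CO2; cpd in DMSO via pin tool; 17.5 h 37 C; CellTiter-Fluor, 30 min; fluorescence.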

The nature of assay [5]: qHTS assay to identify small molecule antagonists of the estrogen related receptor signaling pathway with the pleiotropic PPARgamma coactivator (PGC) from Tox21 10K library (AID 1224841; call rule not given here; note: actives are mostly falling curves and most rising ones were filed inactive; nearly all actives have a fitted effect of over 50% in size). In outline:
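PGC/ERR cell line, 2,000 cells/well; 6 h pre-incubation 37 C/5% CO2; compounds (DMSO) pinned in; 18 h, 37 C; One-Glo, 30 min RT; luminescence.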

Assay [6] is described as follows: qHTS assay to identify small molecule agonists of the estrogen related receptor signaling pathway with the pleiotropic PPARgamma coactivator (PGC) from Tox21 10K library (AID 1224842). Note: nearly all actives have a fitted effect of over 15% in size. In outline:
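PGC/ERR reporter cells (NTP line) were seeded 2,000 per well, rested 6 h at 37 C/5% CO2, then pin-dosed with compounds in DMSO for 18 h at 37 C; luciferase read by One-Glo luminescence after 30 min at room temperature.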

Assay [7] concerns the target Thyrotropin receptor (Homo sapiens) (UniProt P16473). In words: qHTS assay to identify small molecule agonists of the thyroid stimulating hormone receptor (TSHR) signaling pathway (AID 1224843; calls by dose curve; note: nearly all actives have a fitted effect of over 45% in size). In outline:
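Cell line HEK293 with TSHR; density 800/well. Exposure 30 min RT. Readout HTRF cAMP (cAMP-d2/anti-cAMP-cryptate), 1 h RT before reading.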

Assay [8] is described as follows: qHTS assay to identify small molecule agonists of the hypoxia (HIF-1) signaling pathway - cell viability counter screen (AID 1224844; calls by dose curve; note: nearly all actives have a fitted effect of over 50% in size). The gist of the method: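 ME-180 HRE-bla cells, 2,000/well, 0.5% dialyzed FBS; 5 hr settle, 17 hr compound at 37C/5% CO2; CCF4-AM reporter read first, then CellTiter-Glo luminescence after 30 min RT.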
The nature of assay [9]: qHTS assay to identify small molecule agonists of H2AX (AID 1224845; active = well fitted activation curve with a large enough effect in the signal ratio in the repeat runs, not every such curve was filed as active; the % refers to the signal ratio). The gist of the method: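 Wild-type CHO-K1 cells plated overnight, then exposed 3 hr at 37C to compounds at 15 concentrations (0.76% DMSO). Lysed, then HTRF anti-pH2AX(S139)-cryptate/anti-H2AX-d2 detection after 24 hr at room temperature; emissions 665 and 620 nm.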
Assay [10] is described as follows: qHTS assay to identify small molecule agonists of the hypoxia (HIF-1) signaling pathway (AID 1224846; active = well fitted activation curve with a large enough effect in the signal ratio in the repeat runs, not every such curve was filed as active; the % refers to the signal ratio). In outline: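 Cell line: CellSensor HRE-bla ME-180; 2,000 cells/well; 0.5% dialyzed FBS; 5 h preincubation; DMSO compound pin transfer; 17 h, 37C, 5% CO2; CCF4-AM added; bla FRET signal scored for activation.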
The nature of assay [11]: qHTS assay to identify small molecule agonists of H2AX - cell viability counter screen (AID 1224847; calls by dose curve; note: top concentration of the series differs between compounds; nearly all actives have a fitted effect of over 30% in size). In outline: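 CHO-K1 cells plated overnight at 37C, then exposed 3 h at 37C to compounds at 15 concentrations (0.76% DMSO final). Viability by CellTiter-Glo luminescence after 30 min at room temperature.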
Assay [12] in a line: qHTS assay to identify small molecule antagonists of the estrogen related receptor (ERR) signaling pathway from Tox21 library (AID 1224848). Note: nearly all actives have a fitted effect of over 50% in size. The gist of the method:
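Screening used an ERR reporter line supplied by NTP, exposed for 18 h at 37 C to library compounds delivered in DMSO. Signal was luciferase luminescence developed with ONE-Glo at room temperature for 30 min.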

A short description of assay [13]: qHTS assay to identify small molecule agonists of the estrogen related receptor (ERR) signaling pathway from Tox21 library (AID 1224849; calls by dose curve; note: nearly all actives have a fitted effect of over 15% in size). The conditions noted are these: ERR reporter cell line, ONE-Glo luciferase, 18 h; at 92.4 µM (top of the series) unless noted. In outline:
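ERR cells, 6 h pre-incubation 37 C/5% CO2; cpd in DMSO pinned; 18 h 37 C; ONE-Glo added, 30 min RT; luminescence read. Agonist mode, qHTS.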

Assay [14] in a line: qHTS RealTime-Glo MT Cell Viability Assay in HepG2 cells - 24 hour (AID 1224867). Note: nearly all actives have a fitted effect of over 50% in size. The gist of the method:
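Viability was tracked continuously by NanoLuc luminescence from prosubstrate reduced by living HepG2 cells, at successive time points over 40 h of compound exposure. Cells with reagent were preincubated 5 h at 37 °C before compound addition.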

The nature of assay [15]: qHTS RealTime-Glo MT Cell Viability Assay in HEK293 cells - 32 hour (AID 1224868). The gist of the method: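 Viability tracked continuously by luminescence as live cells reduce a prosubstrate for NanoLuc; HEK293 cells preincubated 5 h, compound-treated at 37 C, and read at 0, 8, 16, 24, 32 and 40 h.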
Assay [16] is described as follows: qHTS RealTime-Glo MT Cell Viability Assay in HepG2 cells - 40 hour (AID 1224870). Note: nearly all actives have a fitted effect of over 50% in size. In outline:
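HepG2 cells mixed with RealTime-Glo MT reagents (NanoLuc plus cell-permeant prosubstrate) were seeded at 600 cells/well, incubated 5 h at 37 C/5% CO2, then pinned with compounds in DMSO; nonlytic luminescence tracked viability during 40 h treatment.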

A short description of assay [17]: qHTS assay to identify small molecule antagonists of the constitutive androstane receptor (CAR) signaling pathway - cell viability counter screen (AID 1224837). Note: nearly all actives have a fitted effect of over 45% in size. The gist of the method:
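HepG2-CYP2B6-hCAR cells, 2500/well, 4 hr pre-incubation; compound titration, 15 conc.; CITCO 50 nM final; 23 hr, 37 C/5% CO2; CellTiter-Fluor, fluorescence intensity.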

Assay [18] concerns the target Nuclear receptor subfamily 1 group I member 3 (Homo sapiens) (UniProt Q14994). Nature of the assay: qHTS assay to identify small molecule antagonists of the constitutive androstane receptor (CAR) signaling pathway (AID 1224838).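 Note: HepG2 cells stably expressing hCAR with CYP2B6 luciferase reporter stimulated by CITCO; nearly all actives have a fitted effect of over 40% in size.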 The gist of the method: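 HepG2-CYP2B6-hCAR cells; 4 h pre-incubation; cpd (15 conc) + CITCO 50 nM final; 24 h, 37 C/5% CO2; ONE-Glo, luminescence.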

Assay [19] has the same target. In words: qHTS assay to identify small molecule agonists of the constitutive androstane receptor (CAR) signaling pathway (AID 1224839). Note: nearly all actives have a fitted effect of over 15% in size. Note: potency is the fitted concentration of half-maximal effect. In outline: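 HepG2 cells stably co-transfected with hCAR and a CYP2B6-2.2kb luciferase reporter; compounds at 15 concentrations with 0.75 uM PK11195 present. After 24 hr at 37 C, luciferase read by ONE-Glo luminescence.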
A short description of assay [20]: A CellTox Green Cytotoxicity Assay to monitor cytotoxicity in HEK293 cells - 0 hour (AID 1224869). Note: nearly all actives have a fitted effect of over 50% in size. In outline: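 Nonlytic real-time cytotoxicity: HEK293 + CellTox Green reagent plated, 5 h preincubation, pintool compound addition (23 nL in DMSO), 37 C for 40 h, fluorescence measured at successive time points.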
% is set by controls: 0 for no effect and ±100 for the full control effect.

Sequence of Luciferin 4-monooxygenase (Photinus pyralis) (P08659 whole entry, looked up): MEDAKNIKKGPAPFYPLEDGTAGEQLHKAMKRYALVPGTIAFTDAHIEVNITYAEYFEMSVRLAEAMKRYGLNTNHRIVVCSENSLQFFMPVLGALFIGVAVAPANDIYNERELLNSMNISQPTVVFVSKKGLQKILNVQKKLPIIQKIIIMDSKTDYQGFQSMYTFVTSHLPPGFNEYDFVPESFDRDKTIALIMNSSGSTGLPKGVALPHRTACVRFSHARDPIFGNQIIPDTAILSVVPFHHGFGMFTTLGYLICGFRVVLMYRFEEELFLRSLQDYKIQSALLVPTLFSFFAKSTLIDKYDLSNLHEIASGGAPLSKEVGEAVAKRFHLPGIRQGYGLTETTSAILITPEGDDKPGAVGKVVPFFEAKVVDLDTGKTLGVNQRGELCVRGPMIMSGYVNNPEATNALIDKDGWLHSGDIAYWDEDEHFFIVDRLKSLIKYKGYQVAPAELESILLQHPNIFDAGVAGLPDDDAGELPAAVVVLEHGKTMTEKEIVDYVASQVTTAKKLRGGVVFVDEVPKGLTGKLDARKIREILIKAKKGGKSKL
Sequence of Thyrotropin receptor (Homo sapiens) (P16473 whole entry, looked up): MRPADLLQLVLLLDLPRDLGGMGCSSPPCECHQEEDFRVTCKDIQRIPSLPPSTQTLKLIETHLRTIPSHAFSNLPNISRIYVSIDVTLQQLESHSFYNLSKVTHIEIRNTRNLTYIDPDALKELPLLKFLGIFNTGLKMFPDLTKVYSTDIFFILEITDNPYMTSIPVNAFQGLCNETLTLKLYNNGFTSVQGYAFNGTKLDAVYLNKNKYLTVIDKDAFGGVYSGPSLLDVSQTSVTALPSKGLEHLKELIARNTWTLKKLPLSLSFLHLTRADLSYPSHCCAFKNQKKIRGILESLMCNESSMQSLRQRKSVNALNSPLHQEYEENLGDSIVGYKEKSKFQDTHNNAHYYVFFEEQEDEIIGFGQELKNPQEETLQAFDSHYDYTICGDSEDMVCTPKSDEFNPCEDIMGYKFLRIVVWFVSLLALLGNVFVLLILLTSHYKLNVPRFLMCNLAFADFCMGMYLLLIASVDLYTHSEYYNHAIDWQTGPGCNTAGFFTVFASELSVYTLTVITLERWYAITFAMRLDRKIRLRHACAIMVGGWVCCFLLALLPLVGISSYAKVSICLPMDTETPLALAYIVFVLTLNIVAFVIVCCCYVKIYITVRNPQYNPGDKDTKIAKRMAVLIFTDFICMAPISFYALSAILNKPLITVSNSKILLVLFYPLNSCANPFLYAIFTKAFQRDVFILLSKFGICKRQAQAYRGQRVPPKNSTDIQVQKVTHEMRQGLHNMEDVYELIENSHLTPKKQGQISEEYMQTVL
Sequence of Nuclear receptor subfamily 1 group I member 3 (Homo sapiens) (Q14994 whole entry, looked up): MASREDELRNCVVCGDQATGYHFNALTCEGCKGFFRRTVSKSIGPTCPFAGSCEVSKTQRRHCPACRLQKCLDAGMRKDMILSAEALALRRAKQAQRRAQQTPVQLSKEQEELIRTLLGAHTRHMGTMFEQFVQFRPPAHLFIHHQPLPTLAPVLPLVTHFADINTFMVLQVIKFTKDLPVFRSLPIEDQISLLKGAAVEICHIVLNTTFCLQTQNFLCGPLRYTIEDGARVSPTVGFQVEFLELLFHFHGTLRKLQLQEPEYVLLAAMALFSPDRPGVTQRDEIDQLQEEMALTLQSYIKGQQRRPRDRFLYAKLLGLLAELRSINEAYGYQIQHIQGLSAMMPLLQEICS

With `CCC(C)C1N=C(C)C(C)S1` (stereo not drawn), the Potency entry in [1], in [2], in assay [3], in [4], in assay [5] and in [6] was “inactive” throughout. Also, the Potency entry in [7], in assay [8], in assay [9], in assay [11], in assay [12] and in [15] was “inactive” each time. Further, in assay [16], the Potency entry is “inactive”. For the same compound, the compound was classed as inactive in assay [10] and in assay [14]. Also, in assay [13], the activity change, positive = activation is -2.96%.
As to `O=Cc1ccc([N+](=O)[O-])cc1`, the Potency entry in assay [1], in assay [3], in [17], in [18], in assay [4] and in [5] was “inactive” throughout. The Potency result in assay [7], in assay [8], in assay [9], in assay [11], in assay [12] and in [15] was “inactive” each time. Besides, the Potency entry in assay [20] and in assay [16] was “inactive” each time. The Potency in assay [19] was 61.5 µM (active). In [10], the outcome was inactive. Also, in [13], the activity change, positive = activation was 51.8% (active).
For the compound `C[C@H]1C[C@H]2[C@@H]3CCC4=CC(=O)C=C[C@]4(C)[C@@]3(F)[C@@H](O)C[C@]2(C)[C@@]1(O)C(=O)COP(=O)(O)O`, the Potency result in assay [1], in [2], in assay [3], in assay [4], in [7] and in [8] was “inactive” each time. Moreover, the Potency entry in assay [9], in assay [11], in assay [15], in assay [20] and in [16] was “inactive” each time. The compound was classed as inactive in assay [14].
As to `CCCN(C1CCN(C(=O)C2CCNCC2)CC1)[C@@H]1CCc2ccc(OC)cc2C1`, the Potency result in assay [1], in assay [2], in assay [18], in [19], in assay [4] and in assay [5] was “inactive” in each case. The Potency result in assay [6], in [7], in [8], in [9], in assay [12] and in assay [16] was “inactive” each time. Further, the activity change, positive = activation in assay [13] was -8.07%. Further, the result in assay [14] was inactive.
`CC(C(=O)O)c1ccc(/C=C2\CCCCC2=O)cc1` (stereo not drawn): the Potency entry in assay [1], in [3], in assay [17], in assay [4], in assay [7] and in [8] was “inactive” throughout. The Potency entry in assay [9], in assay [11], in assay [15], in [20] and in [16] was “inactive” throughout. Further, the Potency in assay [19] is 26.6 µM (active). In addition, the compound was classed as inactive in assay [10] and in [14].
With `CCCCCCC/C=C/C=O`, the Potency entry in [1], in assay [3], in assay [17], in [18], in assay [19] and in [4] was “inactive” throughout. The Potency result in [7], in assay [8], in [9], in assay [11], in assay [15] and in assay [20] was “inactive” each time. Moreover, the compound was called inactive in assay [10] and in assay [14].
Consider `Clc1cc(Cl)c2c(c1)N=C1CCCCCN1C2`, for which the Potency result in assay [1], in assay [3], in assay [17], in assay [18], in assay [4] and in assay [5] was “inactive” throughout. The Potency result in [6], in [8], in assay [9], in [12] and in assay [16] was “inactive” each time. Further, the call in assay [10] and in [14] was inactive. For the same compound, the activity change, positive = activation in [13] was 2.85% [at 42.5 µM].
As to `Cc1cccc(C)c1NC(=O)CN1CCCC1`, the Potency entry in assay [1], in assay [2], in [3], in assay [4], in [7] and in assay [8] was “inactive” in each case. Moreover, the Potency result in assay [9], in [15], in assay [20] and in assay [16] was “inactive” each time. Moreover, in assay [10], the outcome was inactive.
With `CCC(C(=O)O)c1ccc(N2Cc3ccccc3C2=O)cc1` (stereo not drawn), the Potency entry in [1], in assay [3], in [17], in assay [4], in [8] and in assay [9] was “inactive” throughout. For the same compound, the Potency entry in assay [15], in assay [20] and in assay [16] was “inactive” each time. Further, in assay [19], the Potency was 5.96 µM (active). The compound was called inactive in [14].
